Test systems include T-47D breast; BT-549 breast; MDA-MB-435 melanoma; SW-620 colon; MCF7 breast; HCT-116 colon; HCC-2998 colon; KM12 colon.
Common to all, as to test: NCI-60 one-dose screen, 48 h (100 = growth as untreated, 0 = no growth, -100 = all killed)
Common to all, as to conditions: 10 µM unless noted

SMILES strings stand for the structures. This is part of a sample that, as a whole, favours compounds with a hit. Of some 83,000 tested, about 20% had one in any assay.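 Plates (96-well) were seeded with cells, treated with compound at one concentration, and incubated for 48 hours before percent growth was determined.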 A number with no mark means an inactive call. The source made the active and inactive calls. The calls were made as follows: active = growth percent below 10; inactive = the rest.

`C[C@]1(O)CC(=O)[C@]2(O)C3=C(C=C[C@]2(O)C1)C(=O)c1c(O)cccc1C3=O`: the growth in the experiment with T-47D breast is -45.5% (active); in the experiment on BT-549 breast it was 45.2%; in the experiment on MDA-MB-435 melanoma, -79.8% (active); in the experiment on SW-620 colon it was -55.5% (active); in the experiment with MCF7 breast, -60.2% (active); in the experiment with HCT-116 colon, -32.1% (active). In addition, the growth is 94.7% in the experiment on HCC-2998 colon and 77.8% in the experiment with KM12 colon.

On to `CCSc1oc(C)nc1[P+](c1ccccc1)(c1ccccc1)c1ccccc1`, for which the growth with T-47D breast is 14.6%; in the experiment with BT-549 breast it was 12.4%; in the experiment on MDA-MB-435 melanoma it was 25.3%; with SW-620 colon it was 32.9%; in the experiment on MCF7 breast, 13.7%; with HCT-116 colon it was 14.4%. Further, the growth in the experiment with HCC-2998 colon is 29.5%; in the experiment with KM12 colon, 8.25% (active).

With `O=C(CCCCCNC(=O)c1cc(=O)c(O)co1)Nc1ccccc1`, the growth was 104% with T-47D breast; 95.9% with BT-549 breast; 100% with MDA-MB-435 melanoma; 101% in the experiment on SW-620 colon; 88.6% in the experiment on MCF7 breast; 97.6% in the experiment on HCT-116 colon. The values for the growth in the experiment on HCC-2998 colon and in the experiment with KM12 colon were 101% and 100%, respectively.

Consider `CCN1C(=O)N(CC)C2C1NC(=S)N2/N=C/c1ccc(OC)cc1` (centres undefined), for which the growth in the experiment on T-47D breast is 49.8%; with BT-549 breast it was 59.4%; with MDA-MB-435 melanoma it was -13.7% (active); in the experiment with SW-620 colon, 25.6%; with MCF7 breast, 22.5%; with HCT-116 colon, 24.7%. Moreover, the values for the growth in the experiment on HCC-2998 colon and in the experiment with KM12 colon were 67.8% and 31.2%, respectively.

For `COc1cccc(/C=C/C(=O)c2cc3c(N)c(C(=O)Nc4cccc5ccccc45)sc3nc2C)c1`, the growth is 32.3% in the experiment with T-47D breast; 19.3% in the experiment with BT-549 breast; -50.7% (active) in the experiment on MDA-MB-435 melanoma; -1.14% (active) in the experiment on SW-620 colon; 13.4% in the experiment with MCF7 breast; 12.2% with HCT-116 colon. Further, the growth in the experiment on HCC-2998 colon is -23.8% (active); in the experiment with KM12 colon, 11%.

Take `CN1CCN(CCOc2ccc(-c3cnc4c(-c5ccc(F)cc5)cnn4c3)cc2)CC1`: the growth with T-47D breast is 52.7%; in the experiment on BT-549 breast, 82.8%; in the experiment on MDA-MB-435 melanoma it was -34.3% (active); with SW-620 colon it was -86.9% (active); in the experiment on MCF7 breast, 41%; in the experiment with HCT-116 colon, 14.5%. Moreover, the growth in the experiment on HCC-2998 colon was 71.6%; with KM12 colon, 9.72% (active).

Consider `C=C1CC[C@@H]2[C@](C)(COC(C)=O)[C@H](OC(C)=O)CC[C@@]2(C)[C@@H]1CC(Nc1ccc(S(=O)(=O)NC(C)=O)cc1)C1=CCOC1=O` (some centres undefined), for which the growth with T-47D breast was -3.67% (active); in the experiment on BT-549 breast it was -62.6% (active); in the experiment on MDA-MB-435 melanoma it was -38.8% (active); in the experiment on SW-620 colon, -65.6% (active); with MCF7 breast, -33.6% (active); in the experiment on HCT-116 colon, -63.9% (active). In addition, the growth in the experiment on HCC-2998 colon was -12.7% (active); with KM12 colon it was -34% (active).

Regarding `C/C(=N\O)c1ccc(NC(=O)CSc2nnc(-c3cc(-c4ccc(S(C)(=O)=O)cc4)nc4ccccc34)n2-c2ccccc2)cc1`, the growth in the experiment with T-47D breast was 63%; with BT-549 breast it was 88.2%; in the experiment on MDA-MB-435 melanoma, 93.5%; in the experiment with SW-620 colon, 97.4%; with MCF7 breast it was 85.6%; in the experiment on HCT-116 colon, 83.7%. The figures for the growth in the experiment on HCC-2998 colon and in the experiment with KM12 colon were 105% and 81.9%, respectively.

For the molecule `CC1(C)[C@@H](O[C@@H]2OC[C@@H](O[C@@H]3O[C@H](CO)[C@@H](O)[C@H](O)[C@H]3O[C@@H]3OC[C@@H](O)[C@H](O)[C@H]3O)[C@H](O)[C@H]2O[C@@H]2O[C@H](CO)[C@@H](O)[C@H](O)[C@H]2O)CC[C@]2(C)[C@H]3CC[C@]45OC[C@@]6(CC[C@](C)(C=O)C[C@H]64)[C@H](O)C[C@@]5(C)[C@]3(C)CC[C@@H]12`, the growth was -55.7% (active) in the experiment with T-47D breast; -94% (active) with BT-549 breast; -83.8% (active) with MDA-MB-435 melanoma; -58.4% (active) in the experiment with SW-620 colon; -59.6% (active) with MCF7 breast; -75.9% (active) in the experiment with HCT-116 colon. Moreover, the growth is -82.1% (active) in the experiment with HCC-2998 colon and -62% (active) in the experiment with KM12 colon.

`CC[C@]12C=CCN3CC[C@@]4(c5ccc(OC)cc5N(C)[C@H]4[C@@](O)(C(=O)OC)[C@@H]1OC(=O)CCC[P+](c1ccccc1)(c1ccccc1)c1ccccc1)[C@@H]32`: the growth is 1.08% (active) with T-47D breast; 11% with BT-549 breast; -21.6% (active) in the experiment on MDA-MB-435 melanoma; 17.4% in the experiment with SW-620 colon; -3.34% (active) with MCF7 breast; 8.72% (active) in the experiment on HCT-116 colon. In addition, the growth in the experiment on HCC-2998 colon was -22.5% (active); in the experiment with KM12 colon, -27.2% (active).

Turning to `COc1ccc(C2=CN3CC=CC3CC2=O)cc1` (centres undefined), the growth with T-47D breast was 75.3%; with BT-549 breast it was 105%; in the experiment on MDA-MB-435 melanoma, 96.9%; with SW-620 colon it was 105%; in the experiment with MCF7 breast, 93.4%; in the experiment with HCT-116 colon, 90.3%. The growth in the experiment on HCC-2998 colon was 91%; with KM12 colon it was 101%.

For `CC/C(Cc1ccccc1)=C(\c1ccc(OCCCN(C)C)cc1)c1ccc(OC(=O)NCc2ccccc2)cc1`, the growth in the experiment on T-47D breast was 52.7%; in the experiment on BT-549 breast, 95%; in the experiment with MDA-MB-435 melanoma it was 77.6%; in the experiment on SW-620 colon, 14.5%; in the experiment on MCF7 breast, 15.6%; in the experiment with HCT-116 colon, 10.4%. Moreover, the values for the growth in the experiment with HCC-2998 colon and with KM12 colon were 70.4% and 72.8%, respectively.

In the case of `COC(=O)CCC/C=C\C[C@H]1C=CC(=O)/C1=C/C[C@@H](O)C/C=C\CC(F)(F)F`, the growth was 2.7% (active) with T-47D breast; -18.3% (active) with BT-549 breast; 4.2% (active) with MDA-MB-435 melanoma; -36% (active) in the experiment on SW-620 colon; 4.67% (active) with MCF7 breast; -61.4% (active) in the experiment on HCT-116 colon. The growth in the experiment on HCC-2998 colon is -68.7% (active); in the experiment with KM12 colon it was -31.7% (active).

These data come from PubChem BioAssay (NCI).
